The record followed here is PMC5700166.

What all share (assay): protein-binding microarray (PBM); PBM: ~300 nM protein, 6 mM HEPES pH 7.8, 80 mM KCl, 0.5 mM EDTA, 0.5 mM EGTA, 6% glycerol, 35 ng/ul poly-dIdC, 1% milk, 1 h, room temperature; Ap Aiptasia and Nv Nematostella (sea anemones) / Co Capsaspora / Aq Amphimedon (sponge) / Dm Drosophila / Hu human; RHD is the Rel homology domain; high values mean tight binding
Conditions in all cases: dsDNA, one strand shown

One test deals with T1, GST-Ap-NF-kB RHD (Exaiptasia pallida (Aiptasia), UniProt A0A913YAJ5 2-422).
T1 sequence: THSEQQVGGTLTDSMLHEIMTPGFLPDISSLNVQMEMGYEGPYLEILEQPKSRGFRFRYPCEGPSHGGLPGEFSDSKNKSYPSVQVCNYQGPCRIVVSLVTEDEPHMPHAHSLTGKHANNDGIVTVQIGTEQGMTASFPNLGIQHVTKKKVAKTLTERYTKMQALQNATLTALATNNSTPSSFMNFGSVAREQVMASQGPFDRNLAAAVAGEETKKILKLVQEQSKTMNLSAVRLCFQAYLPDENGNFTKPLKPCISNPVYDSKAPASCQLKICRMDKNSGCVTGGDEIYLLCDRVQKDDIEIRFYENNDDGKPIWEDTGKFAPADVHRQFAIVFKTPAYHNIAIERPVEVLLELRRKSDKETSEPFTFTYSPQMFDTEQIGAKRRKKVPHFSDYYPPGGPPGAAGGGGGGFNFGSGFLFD

Test [1] addresses T2, GST-Nv-NF-kB (Cys allele) (Nematostella vectensis, UniProt E5G601 2-411).
T2 sequence: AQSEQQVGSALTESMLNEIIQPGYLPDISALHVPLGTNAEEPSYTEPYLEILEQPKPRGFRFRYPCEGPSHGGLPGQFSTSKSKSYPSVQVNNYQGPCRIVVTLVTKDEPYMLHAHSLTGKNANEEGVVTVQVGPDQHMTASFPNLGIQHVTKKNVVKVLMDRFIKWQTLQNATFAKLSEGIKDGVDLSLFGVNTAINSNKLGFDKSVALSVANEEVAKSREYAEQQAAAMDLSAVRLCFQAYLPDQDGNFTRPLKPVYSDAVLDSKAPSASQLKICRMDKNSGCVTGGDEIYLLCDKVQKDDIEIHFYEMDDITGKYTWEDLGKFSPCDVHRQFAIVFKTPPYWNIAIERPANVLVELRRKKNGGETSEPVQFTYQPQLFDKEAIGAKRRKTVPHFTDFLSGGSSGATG

A further test has as its target T3, GST-Dm-Relish (Drosophila melanogaster, UniProt Q94527 99-473).
T3 sequence: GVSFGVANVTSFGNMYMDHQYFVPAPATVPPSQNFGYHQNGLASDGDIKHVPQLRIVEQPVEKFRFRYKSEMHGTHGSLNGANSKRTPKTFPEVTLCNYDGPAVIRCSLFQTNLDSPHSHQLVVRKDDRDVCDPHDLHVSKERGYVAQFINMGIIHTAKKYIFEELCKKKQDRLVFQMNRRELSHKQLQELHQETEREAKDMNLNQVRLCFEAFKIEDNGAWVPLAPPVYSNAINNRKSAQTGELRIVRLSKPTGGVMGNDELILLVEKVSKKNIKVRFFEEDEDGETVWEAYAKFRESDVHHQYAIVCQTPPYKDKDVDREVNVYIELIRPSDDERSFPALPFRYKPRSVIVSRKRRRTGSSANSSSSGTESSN

A further test addresses T4, GST-Aq-NF-kB (Amphimedon queenslandica, UniProt A9Y5G7 2-389).
T4 sequence: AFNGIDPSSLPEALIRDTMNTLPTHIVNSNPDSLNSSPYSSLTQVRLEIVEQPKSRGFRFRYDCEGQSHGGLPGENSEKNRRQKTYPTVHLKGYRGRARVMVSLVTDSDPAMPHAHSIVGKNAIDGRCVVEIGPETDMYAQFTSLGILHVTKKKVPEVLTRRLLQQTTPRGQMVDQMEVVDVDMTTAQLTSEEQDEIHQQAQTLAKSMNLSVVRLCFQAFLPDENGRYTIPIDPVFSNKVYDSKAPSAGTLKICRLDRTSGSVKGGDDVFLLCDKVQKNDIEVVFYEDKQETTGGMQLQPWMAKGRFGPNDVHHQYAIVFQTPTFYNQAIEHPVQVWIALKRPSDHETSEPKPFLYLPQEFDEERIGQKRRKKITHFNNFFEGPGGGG

The target in test [2] is T5, GST-Nv-NF-kB (Ser allele) (Nematostella vectensis, UniProt A7UNT2 2-411).
T5 sequence: T2 sequence with Q21R, C66S, S207N, E215Q, V217A, E225K, A268E, D399E

Another test has as its target T6, GST-Co-NF-kB (Capsaspora owczarzaki, UniProt F1ARL5 200-546).
T6 sequence: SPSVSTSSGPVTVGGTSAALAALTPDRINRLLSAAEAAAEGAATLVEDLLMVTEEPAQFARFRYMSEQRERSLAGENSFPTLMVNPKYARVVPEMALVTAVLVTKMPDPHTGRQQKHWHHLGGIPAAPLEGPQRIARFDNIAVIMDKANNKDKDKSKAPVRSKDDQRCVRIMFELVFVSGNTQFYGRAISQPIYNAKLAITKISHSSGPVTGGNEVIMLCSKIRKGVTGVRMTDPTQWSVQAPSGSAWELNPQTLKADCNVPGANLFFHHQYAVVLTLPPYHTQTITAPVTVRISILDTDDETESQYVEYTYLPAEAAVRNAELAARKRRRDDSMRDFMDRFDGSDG

Residue numbers refer to the chain shown, from its start.

Consider “CCGATTAACATCAGGACAATCCCTGATGTTAATCGGGTCTTGATTCGCTTGACGCTGCTG”, for which the binding signal with GST-Ap-NF-kB RHD came out at 2.22 z-score; in test [1] it was 2.68 z-score; in the test with GST-Dm-Relish it was 2.5 z-score; in the test with GST-Aq-NF-kB, 5.09 z-score.
Turning to “CCGATTAACATCAGAAAATTACCTGATGTTAATCGGGTCTTGATTCGCTTGACGCTGCTG”, the binding signal is 2.06 z-score with GST-Ap-NF-kB RHD, 3.89 z-score in test [1], 4.45 z-score in the test with GST-Dm-Relish and 3.25 z-score in the test with GST-Aq-NF-kB.
Taken in the same sequence, the figures for “CCGATTAACATCAACAAAGTCCCTGATGTTAATCGGGTCTTGATTCGCTTGACGCTGCTG” were 4.89 z-score, 5.37 z-score, 5.26 z-score and 4.25 z-score.
Regarding “CCGATTAACATCACGGGACTTCCTGATGTTAATCGGGTCTTGATTCGCTTGACGCTGCTG”, the binding signal came out at 5.89 z-score with GST-Ap-NF-kB RHD, 6.03 z-score in test [1], 7.87 z-score with GST-Dm-Relish and 6.21 z-score in the test with GST-Aq-NF-kB.
In the case of “CCGATTAACATCAGGGATTTTGATGATGTTAATCGGGTCTTGATTCGCTTGACGCTGCTG”, the binding signal with GST-Ap-NF-kB RHD stood at 3.17 z-score; in test [1], 2.95 z-score; with GST-Dm-Relish, 4.91 z-score; with GST-Aq-NF-kB, 2.87 z-score.
Regarding “CCGATTAACATCATTAGGGTATTTGATGTTAATCGGGTCTTGATTCGCTTGACGCTGCTG”, the binding signal was found to be 2.55 z-score with GST-Ap-NF-kB RHD, 3.98 z-score in test [1], 1.47 z-score in the test with GST-Dm-Relish and 3.54 z-score with GST-Aq-NF-kB.
Taken in the same sequence, the figures for “CCGATTAACATCAGGAAGGCCCCTGATGTTAATCGGGTCTTGATTCGCTTGACGCTGCTG” were 2.9 z-score, 2.69 z-score, 4.9 z-score and 5.3 z-score.
Turning to “CCGATTAACATCAGGAACATCCCTGATGTTAATCGGGTCTTGATTCGCTTGACGCTGCTG”, the binding signal in the test with GST-Ap-NF-kB RHD is 1.46 z-score; in test [1], 1.39 z-score; with GST-Dm-Relish, 1.9 z-score; with GST-Aq-NF-kB, 4.06 z-score.
For the sequence “CCGATTAACATCAGGGAAGCCCATGATGTTAATCGGGTCTTGATTCGCTTGACGCTGCTG”, the binding signal in the test with GST-Ap-NF-kB RHD was found to be 1.18 z-score; in test [1], 1.19 z-score; in the test with GST-Dm-Relish, 8.29 z-score; in the test with GST-Aq-NF-kB it was 3.64 z-score.
Taken in the same sequence, the figures for “CCGATTAACATCAGGGCAAACCCTGATGTTAATCGGGTCTTGATTCGCTTGACGCTGCTG” were 1.34 z-score, 1.88 z-score, 1.14 z-score and 4.6 z-score.
Take “CCGATTAACATCAGAAATTTACCTGATGTTAATCGGGTCTTGATTCGCTTGACGCTGCTG”: the binding signal stood at 1.1 z-score in the test with GST-Ap-NF-kB RHD, 2.05 z-score in test [1], 2.77 z-score with GST-Dm-Relish and 2.09 z-score with GST-Aq-NF-kB.
Taken in the same sequence, the figures for “CCGATTAACATCAGGAATCCCACTGATGTTAATCGGGTCTTGATTCGCTTGACGCTGCTG” were 1.73 z-score, 1.37 z-score, 8.1 z-score and 1.75 z-score.
Take “CCGATTAACATCAGGGCTTTACCTGATGTTAATCGGGTCTTGATTCGCTTGACGCTGCTG”: the binding signal with GST-Ap-NF-kB RHD was determined as 1.07 z-score; in test [1] it was 2.29 z-score; with GST-Dm-Relish, 5.69 z-score; in the test with GST-Aq-NF-kB it was 3.97 z-score.
Turning to “CCGATTAACATCACGGTACTTCCTGATGTTAATCGGGTCTTGATTCGCTTGACGCTGCTG”, the binding signal amounted to 2.38 z-score with GST-Ap-NF-kB RHD, 2.66 z-score in test [1], 7.59 z-score in the test with GST-Dm-Relish and 2.93 z-score with GST-Aq-NF-kB.
Turning to “CCGATTAACATCAGGCGAGTCCCTGATGTTAATCGGGTCTTGATTCGCTTGACGCTGCTG”, the binding signal with GST-Ap-NF-kB RHD worked out at 3.13 z-score; in test [1], 3.12 z-score; with GST-Dm-Relish, 1.72 z-score; with GST-Aq-NF-kB it was 4.31 z-score.
As to “CCGATTAACATCAGGGATATCCATGATGTTAATCGGGTCTTGATTCGCTTGACGCTGCTG”, the binding signal with GST-Ap-NF-kB RHD came to 1.84 z-score; in test [1], 1.09 z-score; with GST-Dm-Relish, 2.52 z-score; in the test with GST-Aq-NF-kB, 2.44 z-score.
Taken in the same sequence, the figures for “CCGATTAACATCAGGGATTCCACTGATGTTAATCGGGTCTTGATTCGCTTGACGCTGCTG” were 2.72 z-score, 1.75 z-score, 6.88 z-score and 4.11 z-score.
Turning to “CCGATTAACATCAAAAAATACCATGATGTTAATCGGGTCTTGATTCGCTTGACGCTGCTG”, the binding signal with GST-Ap-NF-kB RHD was 1.11 z-score; in test [1], 1.58 z-score; with GST-Dm-Relish, 4.53 z-score; with GST-Aq-NF-kB it was 2.23 z-score.
The corresponding values for “CCGATTAACATCAATGGGATTCCTGATGTTAATCGGGTCTTGATTCGCTTGACGCTGCTG” are 1.54 z-score, 1.13 z-score, 7.4 z-score and 1.65 z-score.
Regarding “CCGATTAACATCAAGGTAATTCCTGATGTTAATCGGGTCTTGATTCGCTTGACGCTGCTG”, the binding signal with GST-Ap-NF-kB RHD was 1.69 z-score; in test [1], 2.09 z-score; in the test with GST-Dm-Relish, 4.8 z-score; in the test with GST-Aq-NF-kB, 3.37 z-score.
The corresponding values for “CCGATTAACATCAGGCAAGTCCCTGATGTTAATCGGGTCTTGATTCGCTTGACGCTGCTG” are 3.63 z-score, 3.87 z-score, 2.41 z-score and 5.74 z-score.
With “CCGATTAACATCAGGAATCACCCTGATGTTAATCGGGTCTTGATTCGCTTGACGCTGCTG”, the binding signal was determined as 2.46 z-score with GST-Ap-NF-kB RHD, 2.05 z-score in test [1], 7.17 z-score in the test with GST-Dm-Relish and 4.82 z-score with GST-Aq-NF-kB.
Regarding “CCGATTAACATCAAAAATTTACCTGATGTTAATCGGGTCTTGATTCGCTTGACGCTGCTG”, the binding signal in the test with GST-Ap-NF-kB RHD amounted to 1.32 z-score; in test [1], 3.04 z-score; with GST-Dm-Relish, 4.45 z-score; with GST-Aq-NF-kB, 2.7 z-score.
As for “CCGATTAACATCACGGGACATACTGATGTTAATCGGGTCTTGATTCGCTTGACGCTGCTG”, the binding signal with GST-Ap-NF-kB RHD was 1.83 z-score; in test [1], 1.3 z-score; with GST-Dm-Relish, 1.8 z-score; with GST-Aq-NF-kB it was 2.17 z-score.
Take “CCGATTAACATCAGGGAAGCACCTGATGTTAATCGGGTCTTGATTCGCTTGACGCTGCTG”: the binding signal turned out to be 4.67 z-score with GST-Ap-NF-kB RHD, 5.46 z-score in test [1], 9.38 z-score in the test with GST-Dm-Relish and 6.3 z-score with GST-Aq-NF-kB.
For the sequence “CCGATTAACATCAACCCCCCCCGTGATGTTAATCGGGTCTTGATTCGCTTGACGCTGCTG”, the binding signal was 5.8 z-score with GST-Ap-NF-kB RHD; 2.64 z-score in test [2]; 6.25 z-score in the test with GST-Co-NF-kB; 6.51 z-score in the test with GST-Dm-Relish; 4.08 z-score in the test with GST-Aq-NF-kB.
With “CCGATTAACATCAAGGGGGGGATTGATGTTAATCGGGTCTTGATTCGCTTGACGCTGCTG”, the binding signal with GST-Ap-NF-kB RHD stood at 7.19 z-score; with GST-Co-NF-kB it was 4.35 z-score; in the test with GST-Dm-Relish, 5.64 z-score; with GST-Aq-NF-kB, 5.59 z-score.
In the case of “CCGATTAACATCACGGGGGGGGCTGATGTTAATCGGGTCTTGATTCGCTTGACGCTGCTG”, the binding signal with GST-Ap-NF-kB RHD was 4.19 z-score; in the test with GST-Co-NF-kB, 5.11 z-score; with GST-Dm-Relish, 4.98 z-score; with GST-Aq-NF-kB it was 4.34 z-score.
